Reference: PubChem BioAssay AID1159580 (chemical genetic matrix, 2015)
The campaign covered roughly 5,500 compounds. About 2,000 (36%) were called active. Not shown: some 18% with an inconclusive outcome. Rule as the data show it: active = normalized growth mostly below about 0.91 (no sharp cut-off); inconclusive = no clear call, values can overlap the other calls; inactive = mostly above about 0.92. This is one part of the list.

Test: chemical genetic growth profiling, strain panel (AID 1159580);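 also: tested at 20 µM; growth read once vehicle control cultures reached saturation at 30 °C; 1 = growth at the plate median or of vehicle wells; lower values mean less growth of the strain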
Details: growth OD

Measured: normalized growth

O=[N+]([O-])/N=C1/NCCN1Cc1ccc(Cl)cc1
inactive: S. cerevisiae deletion strains, locus YAL013W, strain DEP1, stronger effect = lower value 0.994 | S. cerevisiae deletion strains, locus YBR021W, strain FUR4, stronger effect = lower value 0.992 | S. cerevisiae deletion strains, locus YBR229C, strain ROT2, stronger effect = lower value 0.968 | S. cerevisiae deletion strains, locus YCL029C, strain bik1, stronger effect = lower value 0.99 | S. cerevisiae deletion strains, locus YDL035C, strain GPR1, stronger effect = lower value 0.988 | S. cerevisiae deletion strains, locus YDL074C, strain BRE1, stronger effect = lower value 1.05 | S. cerevisiae deletion strains, locus YDL101C, strain DUN1, stronger effect = lower value 0.993 | S. cerevisiae deletion strains, locus YDL134C, strain PPH21, stronger effect = lower value 0.984 | S. cerevisiae deletion strains, locus YDL185W, strain tfp1, stronger effect = lower value 0.986 | S. cerevisiae deletion strains, locus YDL192W, strain arf1, stronger effect = lower value 0.993 | S. cerevisiae deletion strains, locus YDR101C, strain arx1, stronger effect = lower value 0.998 | S. cerevisiae deletion strains, locus YDR150W, strain NUM1, stronger effect = lower value 1 | S. cerevisiae deletion strains, locus YDR162C, strain NBP2, stronger effect = lower value 1.02 | S. cerevisiae deletion strains, locus YDR318W, strain mcm21, stronger effect = lower value 0.984 | S. cerevisiae deletion strains, locus YDR388W, stronger effect = lower value 0.994 | S. cerevisiae deletion strains, locus YDR502C, strain sam2, stronger effect = lower value 0.988 | S. cerevisiae deletion strains, locus YEL061C, strain CIN8, stronger effect = lower value 0.989 | S. cerevisiae deletion strains, locus YER110C, stronger effect = lower value 0.986 | S. cerevisiae deletion strains, locus YER155C, strain BEM2, stronger effect = lower value 1 | S. cerevisiae deletion strains, locus YER167W, strain BCK2, stronger effect = lower value 0.988 | S. cerevisiae deletion strains, locus YGL078C, strain dbp3, stronger effect = lower value 0.995 | S. cerevisiae deletion strains, locus YGL086W, strain mad1, stronger effect = lower value 0.979 | S. cerevisiae deletion strains, locus YGL248W, strain PDE1, stronger effect = lower value 0.979 | S. cerevisiae deletion strains, locus YGR078C, strain PAC10, stronger effect = lower value 1.02 | S. cerevisiae deletion strains, locus YGR135W, strain pre9, stronger effect = lower value 0.992 | S. cerevisiae deletion strains, locus YGR229C, strain SMI1, stronger effect = lower value 1 | S. cerevisiae deletion strains, locus YGR252W, strain gcn5, stronger effect = lower value 0.989 | S. cerevisiae deletion strains, locus YHR030C, strain SLT2, stronger effect = lower value 0.963 | S. cerevisiae deletion strains, locus YHR079C, strain IRE1 (second series), stronger effect = lower value 0.987 | S. cerevisiae deletion strains, locus YHR094C, strain hxt1, stronger effect = lower value 0.996 | S. cerevisiae deletion strains, locus YHR129C, strain ARP1, stronger effect = lower value 0.994 | S. cerevisiae deletion strains, locus YHR200W, strain rpn10, stronger effect = lower value 0.988 | S. cerevisiae deletion strains, locus YIL066C, strain RNR3, stronger effect = lower value 0.985 | S. cerevisiae deletion strains, locus YIL073C, strain SPO22, stronger effect = lower value 0.995 | S. cerevisiae deletion strains, locus YIL125W, strain kgd1, stronger effect = lower value 0.993 | S. cerevisiae deletion strains, locus YIR030C, strain dcg1, stronger effect = lower value 0.988 | S. cerevisiae deletion strains, locus YJL095W, strain BCK1, stronger effect = lower value 1.01 | S. cerevisiae deletion strains, locus YJL134W, strain LCB3, stronger effect = lower value 0.987 | S. cerevisiae deletion strains, locus YJL168C, strain set2, stronger effect = lower value 0.992 | S. cerevisiae deletion strains, locus YJL187C, strain SWE1 (second series), stronger effect = lower value 0.985 | S. cerevisiae deletion strains, locus YJR043C, strain POL32, stronger effect = lower value 1 | S. cerevisiae deletion strains, locus YJR075W, strain HOC1, stronger effect = lower value 0.998 | S. cerevisiae deletion strains, locus YKL009W, strain mrt4, stronger effect = lower value 1.01 | S. cerevisiae deletion strains, locus YKL068W, stronger effect = lower value 0.991 | S. cerevisiae deletion strains, locus YKL085W, strain MDH1 (second series), stronger effect = lower value 0.989 | S. cerevisiae deletion strains, locus YKL085W, strain MDH1, stronger effect = lower value 0.989 | S. cerevisiae deletion strains, locus YKL190W, strain CNB1, stronger effect = lower value 0.997 | S. cerevisiae deletion strains, locus YKR001C, strain vps1, stronger effect = lower value 0.983 | S. cerevisiae deletion strains, locus YLR039C, strain RIC1, stronger effect = lower value 1.01 | S. cerevisiae deletion strains, locus YLR058C, strain SHM2, stronger effect = lower value 0.986 | S. cerevisiae deletion strains, locus YLR102C, strain apc9, stronger effect = lower value 0.996 | S. cerevisiae deletion strains, locus YLR262C, strain YPT6, stronger effect = lower value 1.02 | S. cerevisiae deletion strains, locus YLR268W, strain sec22, stronger effect = lower value 0.995 | S. cerevisiae deletion strains, locus YLR330W, strain CHS5, stronger effect = lower value 0.988 | S. cerevisiae deletion strains, locus YLR342W, strain FKS1 (second series), stronger effect = lower value 0.965 | S. cerevisiae deletion strains, locus YLR371W, strain rom2, stronger effect = lower value 0.987 | S. cerevisiae deletion strains, locus YLR418C, strain cdc73, stronger effect = lower value 1 | S. cerevisiae deletion strains, locus YML016C, strain PPZ1, stronger effect = lower value 0.999 | S. cerevisiae deletion strains, locus YML032C, strain rad52, stronger effect = lower value 0.98 | S. cerevisiae deletion strains, locus YML124C, strain tub3, stronger effect = lower value 0.985 | S. cerevisiae deletion strains, locus YMR078C, strain ctf18, stronger effect = lower value 0.981 | S. cerevisiae deletion strains, locus YMR223W, strain ubp8, stronger effect = lower value 0.993 | S. cerevisiae deletion strains, locus YMR263W, strain SAP30, stronger effect = lower value 1 | S. cerevisiae deletion strains, locus YMR307W, strain GAS1, stronger effect = lower value 1.03 | S. cerevisiae deletion strains, locus YNL067W, strain RPL9B, stronger effect = lower value 1.01 | S. cerevisiae deletion strains, locus YNL128W, strain TEP1, stronger effect = lower value 0.989 | S. cerevisiae deletion strains, locus YNL153C, strain GIM3, stronger effect = lower value 1 | S. cerevisiae deletion strains, locus YNL233W, strain BNI4, stronger effect = lower value 1 | S. cerevisiae deletion strains, locus YNL250W, strain rad50, stronger effect = lower value 0.987 | S. cerevisiae deletion strains, locus YNL271C, strain bni1, stronger effect = lower value 0.992 | S. cerevisiae deletion strains, locus YNL298W, strain CLA4, stronger effect = lower value 0.989 | S. cerevisiae deletion strains, locus YNL307C, strain MCK1, stronger effect = lower value 0.992 | S. cerevisiae deletion strains, locus YNL322C, strain KRE1, stronger effect = lower value 0.992 | S. cerevisiae deletion strains, locus YNR052C, strain pop2, stronger effect = lower value 0.975 | S. cerevisiae deletion strains, locus YOL006C, strain TOP1, stronger effect = lower value 1.03 | S. cerevisiae deletion strains, locus YOL012C, strain htz1 0.909 | S. cerevisiae deletion strains, locus YOL147C, strain pex11, stronger effect = lower value 0.991 | S. cerevisiae deletion strains, locus YOR061W, strain CKA2, stronger effect = lower value 0.992 | S. cerevisiae deletion strains, locus YOR069W, strain VPS5, stronger effect = lower value 0.97 | S. cerevisiae deletion strains, locus YOR136W, strain idh2, stronger effect = lower value 0.992 | S. cerevisiae deletion strains, locus YOR144C, strain elg1, stronger effect = lower value 0.994 | S. cerevisiae deletion strains, locus YOR184W, strain ser1, stronger effect = lower value 0.998 | S. cerevisiae deletion strains, locus YOR316C, strain cot1, stronger effect = lower value 0.989 | S. cerevisiae deletion strains, locus YPL055C, strain LGE1, stronger effect = lower value 1.03 | S. cerevisiae deletion strains, locus YPL241C, strain CIN2, stronger effect = lower value 0.997 | S. cerevisiae deletion strains, locus YPR119W, strain clb2, stronger effect = lower value 0.987 | S. cerevisiae deletion strains, locus YPR141C, strain kar3, stronger effect = lower value 0.988 | S. cerevisiae deletion strains, locus YPR163C, strain tif3, stronger effect = lower value 0.982 | S. cerevisiae deletion strains, locus YPR167C, strain met16, stronger effect = lower value 0.996 | S. cerevisiae deletion strains, strain wtn01, stronger effect = lower value 0.983 | S. cerevisiae strains, strain wild type, stronger effect = lower value 0.989
